ELG1 DNA repair: blocks ELG1-dependent DNA repair in HEK293T cells; HEK293T ELG1-luciferase reporter, luminescence, 16 h; DNA damage induced by 5-fluorouridine; Potency, µM (titrated, usually from 46.1 µM), actives largely listed as inhibitors; 330,000 compounds, 2.3% hits; note: nearly all actives have a fitted effect of over 55% in size
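In this reporter screen, reduction of luminescence relative to DMSO vehicle indicated activity. Compounds and 5-fluorouridine were added together to 2,000 cells per well, incubated for 16 hr at 37 °C, then developed with ONE-Glo.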
TDP1 block: blocks human tyrosyl-DNA phosphodiesterase 1. recombinant TDP1, AlphaScreen DNA substrate cleavage. Potency, µM (highest dose often 130 µM), hits mostly inhibitors. 350,000 compounds, 0.28% hits. AID 485290; note: nearly all actives have a fitted effect of over 40% in size
Target sequence (Q9NUW8 whole entry, looked up): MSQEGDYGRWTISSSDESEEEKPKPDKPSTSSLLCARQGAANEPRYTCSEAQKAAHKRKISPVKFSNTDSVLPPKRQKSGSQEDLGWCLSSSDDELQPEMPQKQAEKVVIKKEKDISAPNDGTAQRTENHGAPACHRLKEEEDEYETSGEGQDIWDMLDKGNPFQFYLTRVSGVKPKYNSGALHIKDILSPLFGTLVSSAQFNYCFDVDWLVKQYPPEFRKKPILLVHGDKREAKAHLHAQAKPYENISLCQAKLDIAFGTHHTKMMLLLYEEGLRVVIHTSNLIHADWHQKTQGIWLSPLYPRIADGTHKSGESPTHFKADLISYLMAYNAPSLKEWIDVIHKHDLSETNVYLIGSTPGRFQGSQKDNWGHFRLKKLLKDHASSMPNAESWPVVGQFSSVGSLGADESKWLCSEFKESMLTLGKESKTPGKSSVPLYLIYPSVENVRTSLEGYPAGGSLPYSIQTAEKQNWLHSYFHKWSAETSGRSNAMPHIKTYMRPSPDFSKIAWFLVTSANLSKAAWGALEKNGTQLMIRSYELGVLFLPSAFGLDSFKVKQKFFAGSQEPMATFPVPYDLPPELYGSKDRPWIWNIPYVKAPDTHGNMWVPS
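Tdp1 1 nM final; 15 min RT w/ cpd; substrate 15 nM, 5 min; beads 10 ug/ml, 10 min; AlphaScreen read. Neg ctrl: no enzyme.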
TDP1 cell CPT: growth inhibition of DT40 Tdp1-/-;hTDP1 cells with camptothecin (screen for TDP1 inhibitors); chicken DT40 Tdp1-/-;hTDP1 cells + 20 nM CPT, ATP luminescence, 48 h; Potency, µM (top dose mostly 46.2 µM), usual class: inhibitors; 420,000 compounds, 12% hits; note: nearly all actives have a fitted effect of over 55% in size
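Chicken DT40 Tdp1-/- cells stably complemented with human TDP1 were seeded at 400 cells/well in medium containing 20 nM camptothecin, exposed to pin-transferred compounds, and grown at 37 °C for at least 48 hr. Viability was read as ATP luminescence.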
Giardia killer: Giardia lamblia killing. Giardia lamblia trophozoite viability. activity change, % at 7.66 µM, hits read low. 340,000 compounds, 0.15% hits; in the data active = activity change below about -80%; inconclusive = between about -30% and that limit;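 note: parasites exposed to compound for two days anaerobically before the ATP read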
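Anaerobic 48 hrs incubation at 37 deg C of 100 trophozoites/well with test compounds; ATPLite 1-Step luminescence, 15-30 min RT, reports cellular ATP as viability.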
TDP1 cell noCPT: qHTS for Inhibitors of human tyrosyl-DNA phosphodiesterase 1 (TDP1): qHTS in cells in absence of CPT; DT40 Tdp1-/- hTDP1 cells, no CPT, ATP luminescence, 48 h; Potency, µM (series often up to 46.2 µM), actives largely listed as inhibitors; 420,000 compounds, 15% hits; note: nearly all actives have a fitted effect of over 55% in size
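No-CPT arm: Tdp1-/-;hTDP1 DT40 cells (400/well) plus compounds, incubated ≥48 hr at 37 °C. Readout CellTiter-Glo luminescence.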
IL-1B inflam inh: inflammasome signaling inhibition, IL-1 beta readout | activity change, % at 57.5 µM | 360,000 compounds, 4.7% hits | THP-1 LPS/ATP IL-1B secretion, AlphaLISA, 16 h; stronger effect = lower value | AID 743279; in the data active = activity change below about -50%; inconclusive = mostly about -30% to -49%
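Secreted IL-1B measured by AlphaLISA bead assay after 16 h compound exposure of THP-1 cells; compounds (final up to 57.5 uM) added 1 h before LPS (250 ng/mL) and ATP (1.25 mM) stimulation; lower signal means less secretion.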
Numbers stand for hits. Sampled rows, rich in hits. Any-hit rate of the full collection: about 19%. Unless noted, calls come from the whole dose curve; as a rule, active = well fitted curve in the direction sought with a large enough effect; inconclusive = small, poorly fitted or top-dose-only effect, or another doubt; inactive = no such curve, though single readings can be large; an effect the other way counts as inactive or inconclusive.

`COc1cc2cc(C(c3nnnn3C3CCCC3)N3CCc4ccccc43)c(=O)[nH]c2cc1OC` (centres undefined) gave ELG1 DNA repair inactive, TDP1 block inactive, TDP1 cell CPT inconclusive, Giardia killer inactive, TDP1 cell noCPT inconclusive and IL-1B inflam inh inactive.
CC1CCN(S(=O)(=O)c2ccc(NC(=O)[C@@H]3CCCN3C(=O)c3cccs3)cc2)CC1 was read as ELG1 DNA repair inactive, TDP1 block inactive, TDP1 cell CPT inactive, Giardia killer inactive, TDP1 cell noCPT inconclusive and IL-1B inflam inh inactive.
[O-]/C(=C(\C(=S)Nc1cccc2ccccc12)[n+]1ccccc1)c1ccc(OC(F)F)cc1 was read as ELG1 DNA repair inconclusive, TDP1 block inactive, TDP1 cell CPT inconclusive, Giardia killer inactive, TDP1 cell noCPT 21µM and IL-1B inflam inh inactive.
For O=C(CN1C2CCCC1CC(NC(=O)c1ccccc1)C2)Nc1ccccc1 (centres undefined) the results were ELG1 DNA repair inactive, TDP1 block inactive, TDP1 cell CPT inconclusive, Giardia killer inactive, TDP1 cell noCPT inconclusive and IL-1B inflam inh inactive.
COc1cc2c(cc1NC(=O)CC1SC(N3CCCC3)=NC1=O)oc1ccccc12 (centres undefined) was read as ELG1 DNA repair inconclusive, TDP1 block inactive, TDP1 cell CPT inconclusive, Giardia killer inactive, TDP1 cell noCPT 21µM and IL-1B inflam inh inactive.
`O=C(Nc1cccc(S(=O)(=O)N2CCOCC2)c1)c1cn(-c2ccccc2)nc1-c1ccccc1` gave ELG1 DNA repair inconclusive, TDP1 block inactive, TDP1 cell CPT inconclusive, Giardia killer inactive, TDP1 cell noCPT 23µM and IL-1B inflam inh inactive.
For C[C@@H]1CN([C@@H](C)CO)C(=O)CCCn2nncc2CO[C@@H]1CN(C)S(=O)(=O)c1ccccc1 the results were TDP1 cell CPT inactive, TDP1 cell noCPT inactive and IL-1B inflam inh inactive.
O=C(Nc1ccccc1)c1ccc(NC(=O)C2CC2)cc1 was read as ELG1 DNA repair inconclusive, TDP1 block inactive, TDP1 cell CPT inactive, Giardia killer inactive, TDP1 cell noCPT inactive and IL-1B inflam inh inconclusive.
For Cc1[nH]c2ccccc2c1C(=O)C(C)Sc1nc2ccccc2c(=O)n1Cc1cccnc1 (centres undefined) the results were TDP1 cell CPT 7.9µM and TDP1 cell noCPT 11µM.
`CC(O)COC(C)(C)C` (centres undefined) gave TDP1 block inactive.
Screening COc1ccc(CCn2c(=O)c3cccnc3n(CC(=O)Nc3ccc(C)c(F)c3)c2=O)cc1OC returned TDP1 block inactive, TDP1 cell CPT 4.1µM and TDP1 cell noCPT 21µM.
For CCOC(=O)[C@]12CCC=C1N(Cc1ccco1)C(=O)[C@H](CC(=O)NCC13CC4CC(CC(C4)C1)C3)C2 the results were TDP1 cell CPT inconclusive, TDP1 cell noCPT inconclusive and IL-1B inflam inh inactive.
COc1cccc(-c2cc(C(=O)N/N=C/c3ccco3)c3ccccc3n2)c1 was read as ELG1 DNA repair inactive, TDP1 block inactive, TDP1 cell CPT inconclusive, Giardia killer inactive, TDP1 cell noCPT 0.92µM and IL-1B inflam inh inactive.
Screening CN(/C=C/c1c([N+](=O)[O-])c(=O)n(C)c(=O)n1C)c1ccccc1 returned ELG1 DNA repair inactive, TDP1 block inactive, TDP1 cell CPT inactive, Giardia killer inactive, TDP1 cell noCPT inactive and IL-1B inflam inh inactive.
`Cc1ccc(NC(=O)c2ccc(NCCCN3CCOCC3)c([N+](=O)[O-])c2)cc1Cl` gave ELG1 DNA repair 18µM, TDP1 block inactive, TDP1 cell CPT inconclusive, Giardia killer inactive, TDP1 cell noCPT 21µM and IL-1B inflam inh -67.
For CCc1ccc(NC(=O)Cn2nnc(C(=O)NCc3cccs3)c2N)cc1 the results were ELG1 DNA repair inactive, TDP1 block inactive, TDP1 cell CPT inactive, Giardia killer inactive, TDP1 cell noCPT inactive and IL-1B inflam inh inactive.
`Cc1cc(C)c2c(=O)n3c(nc2c1)C(Cc1ccccc1)NC(=O)c1cccnc1-3` (centres undefined) gave TDP1 cell CPT inconclusive, TDP1 cell noCPT 20.6µM and IL-1B inflam inh inactive.
`Nc1ccccc1SC(CC(=O)c1ccccc1)c1ccccc1` (centres undefined) gave TDP1 cell CPT inconclusive, TDP1 cell noCPT 13µM and IL-1B inflam inh inactive.
Screening Cc1c(NC(=S)NC(=O)C(C)(C)C)cccc1[N+](=O)[O-] returned ELG1 DNA repair inactive, TDP1 block inactive, TDP1 cell CPT inactive, Giardia killer inactive, TDP1 cell noCPT inconclusive and IL-1B inflam inh inactive.
Cc1ccc(CNC(=O)Cc2csc(Nc3nc(=S)[nH]c4ccccc34)n2)cc1 was read as ELG1 DNA repair inactive and TDP1 block inactive.
Screening CCNc1ncc2nc(-c3cc(F)cc(F)c3)c(=O)n(-c3ccccc3)c2n1 returned TDP1 cell CPT inactive and TDP1 cell noCPT inconclusive.
For O=C(c1ccc(Cl)cc1)C(CN1CCCC1)c1ccccc1 (centres undefined) the results were ELG1 DNA repair inconclusive, TDP1 cell CPT 4.1µM, Giardia killer inactive, TDP1 cell noCPT 4.1µM and IL-1B inflam inh -98.
Cc1cc(-n2c(C)cc(C(=O)COc3ccc4ccc(=O)oc4c3)c2C)no1 was read as ELG1 DNA repair inconclusive, TDP1 block inactive, TDP1 cell CPT inconclusive, Giardia killer inactive, TDP1 cell noCPT inconclusive and IL-1B inflam inh inactive.
`COc1ccc(C(C(=O)Nc2ccc(C(C)C)cc2)N(Cc2ccco2)C(=O)CC2NC(=O)NC2=O)cc1` (centres undefined) gave ELG1 DNA repair inconclusive, TDP1 block inactive, TDP1 cell CPT inconclusive, Giardia killer inactive, TDP1 cell noCPT inconclusive and IL-1B inflam inh -70.
`Cc1ccc(CN(Cc2ccco2)C(=O)c2oc3ccc(C)cc3c2C)cc1` gave TDP1 block inactive, TDP1 cell CPT inconclusive and TDP1 cell noCPT 15µM.
For Cc1ccc2cccc(NC(=O)c3ccc(-c4cccc(Cl)c4)o3)c2n1 the results were TDP1 block inactive, TDP1 cell CPT inactive and TDP1 cell noCPT inactive.
COc1cc2c(cc1OC)C(COc1ccc3c(C)cc(=O)oc3c1)N(C(=O)c1cccc(C)c1)CC2 (centres undefined) was read as TDP1 block inactive, TDP1 cell CPT inconclusive and TDP1 cell noCPT 6.5µM.
For Cc1cc(Nc2ccccc2)n(-c2nc3ccccc3[nH]2)n1 the results were ELG1 DNA repair inactive, TDP1 block inactive, TDP1 cell CPT inconclusive, Giardia killer inactive, TDP1 cell noCPT inconclusive and IL-1B inflam inh inconclusive.
`C=CCN1C(=O)C(CC(C)C)NC1=S` (centres undefined) gave TDP1 block inactive, TDP1 cell CPT inactive and TDP1 cell noCPT inactive.

Assay outcomes from PubChem BioAssay.
